Compounds with a hit are over-represented: about 4% of the library has one in this group of screens.
Peg3 promoter: inhibitors of Peg3 promoter; HeLa PEG-Prom luciferase reporter, luminescence, overnight; AID 588405; inhibition, % at 20 µM; actives 1.7% (n = 360,000);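 active means inhibition of at least 50% at 20 µM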
HIF-2a inh: blocks HIF-2a reporter activity; actives 0.72% (n = 360,000); inhibition, % at 18.8 µM; 786-0 RCC cells HIF-2a reporter, luciferase luminescence, overnight;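 active means inhibition of the luminescence signal of 40% or more relative to plate controls, in a single-dose primary screen at 18.75 µM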
CF NFkB block: inhibitors of cystic fibrosis induced NF-kB; KKLEB NF-kB-GFP reporter, PAF-induced, GFP fluorescence overnight; inhibition, % at 5 µM; actives 0.86% (n = 360,000); AID 588850;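 active means at least 50% inhibition at 5 µM, scaled per plate between neutral and stimulator controls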;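 further: PAF is a Pseudomonas aeruginosa culture filtrate used as stimulus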
KKLEB tox: CF airway cell cytotoxicity counter-screen | KKLEB CF airway cells viability, ATPlite luminescence, overnight; hits give low values; cells stimulated with P. aeruginosa culture filtrate | activity change (cytotoxicity), % at 5 µM | actives 0.36% (n = 360,000) | AID 602141;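 active means corrected activity change at or below -50% at 5 µM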
TROY NFkB inh: inhibitors of TROY-dependent NF-kB signaling; Q293 LMP1-TROYcd NF-kB luciferase reporter, 4 h; inhibition, % at 10 µM; actives 0.98% (n = 360,000); AID 1347056;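 active means compounds whose plate-normalised and pattern-corrected inhibition of the luciferase reporter signal at the single screening dose is 50% or more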
TWEAK Fn14 block: TWEAK-Fn14 signaling inhibition; TWEAK-stimulated Fn14 reporter cells, luciferase luminescence, 8 h; inhibition, % at 10 µM; actives 2% (n = 360,000); AID 1159606; in the data active means inhibition above about 50%
Each line names hits and unclear results; the compound was inactive in the other large screens.

COc1cc2c(cc1OC)CN(Cc1nc3ccsc3c(=O)[nH]1)CC2	TWEAK Fn14 block 76.5
Cc1ccc2c(c1)c1c3n2CCN(C(=O)CCl)C3CCC1 (stereo not given)	Peg3 promoter 56
Cc1ccc(NC(=O)c2noc3c2CCc2ccccc2-3)cc1	none
CCc1ccc(OCC(=O)O/N=C(\N)c2ccccn2)cc1	none
CCN(CC)C1CCN(C(=O)c2ccc(OC3CCN(Cc4ccccn4)CC3)cc2)C1 (stereo not given)	none
COc1ccccc1N(C)S(=O)(=O)c1ccc(C)c(C(=O)Nc2nccs2)c1	none
O=C1/C(=N\S(=O)(=O)c2cccs2)C([n+]2cccc(Cc3ccccc3)c2)=C([O-])c2ccccc21	CF NFkB block 56
CCN1C(=O)N(CC)c2cccc3cccc1c23	TWEAK Fn14 block 91.5
Cc1ccc(C(=O)COC(=O)c2cccc(NC(=O)c3ccc([N+](=O)[O-])cc3[N+](=O)[O-])c2)cc1	TROY NFkB inh 59
Cc1nn(C)c2ncc(C(=O)c3cc(F)ccc3O)cc12	none
CC(C)c1ccc(OCc2ccc(C(=O)O)o2)cc1	Peg3 promoter 50.9, HIF-2a inh 48.9
CCc1ccc(S(=O)(=O)Nc2ccc(O)c3c(=O)cc(-c4ccccc4Cl)oc23)cc1	none
CC(C)N1C(=O)/C(=C\c2nc3ccccc3c(=O)n2-c2ccccc2)c2ccccc21	HIF-2a inh 87.0, TWEAK Fn14 block 54.5
CC1(C(=O)NCCc2ccccc2)Cc2c(-c3ccc(C(N)=O)cc3)ccnc2O1 (stereo not given)	none
Oc1ccc(O)c(-c2cnns2)c1	TWEAK Fn14 block 56.9
Cc1c(Cl)ccc2c(C(=O)NCCN3CCCCC3)cc(-c3ccccn3)nc12	Peg3 promoter 68
CC(C)Sc1ncnc2[nH]ncc12	none
CC(C)CC1C(=O)N(Cc2cn(CCC3OCCCO3)nn2)CCS(=O)(=O)N1Cc1ccc(-c2ccc(Cl)cc2)cc1 (stereo not given)	none
O=C(Nc1ccc2c(c1)CCO2)Nc1nnc([C@H]2C[C@H](O)[C@@H](CO)O2)s1	none
COc1ccc(N2CCN(C(=O)c3cc(-c4cccs4)nc4ccccc34)CC2)cc1	none
COc1ccc(C(C(=O)NC2CCCCC2)N(C(=O)c2cccs2)c2ccc3c(c2)OCO3)cc1 (stereo not given)	KKLEB tox -70
Cc1cc(=O)oc2c3c(cc(OCC(=O)NCC4CCC(C(=O)O)CC4)c12)OC(C)(C)CC3 (stereo not given)	none
CCOC(=O)C1CCN(C(=O)Cn2cccc2C(=O)c2ccccc2)CC1	none
COc1ccccc1C(=O)Oc1cc(N)n(S(=O)(=O)c2ccccc2)n1	none
Cc1noc(C)c1C(=O)N1CCCC(C(=O)c2ccc(Cl)cc2)C1 (stereo not given)	none
O=C(Nc1ccccc1)c1nnsc1S(=O)c1ccc(Cl)cc1 (stereo not given)	Peg3 promoter 87.7, CF NFkB block 56.2
CCCCOc1ccc2ccccc2c1C=O	none
O=C(OCCN1C(=O)c2cccc3c(N4CCOCC4)ccc(c23)C1=O)c1ccccc1Cl	TROY NFkB inh 73.4, TWEAK Fn14 block 104.1
COCCCNC(=O)CC1C[C@H](C(=O)N2CCOCC2)[C@@]2(C)c3[nH]c4ccc(OC)cc4c3CCN2C1=O (stereo not given in full)	none
CCc1ccn2cc(-c3cc(-c4ccccc4)no3)nc2c1	Peg3 promoter 73.3, HIF-2a inh 63.9, KKLEB tox -51.9, TROY NFkB inh 86.8, TWEAK Fn14 block 105.7
CCOC(=O)c1ccc(N=Cc2cnc(N)nc2N)cc1	none
CCc1ccc(C2C(C#N)=C(N)Oc3cc(N)ccc32)cc1 (stereo not given)	Peg3 promoter 50
CCCOc1cccc(C(=O)NCCNC(=O)c2ccc(C)nc2)c1	none
CCOc1cc(CNc2ccc3c(c2)OCCO3)cc(Br)c1OCC(N)=O	TROY NFkB inh 64.0, TWEAK Fn14 block 88.2
COc1ccc2cc(C(N)=O)/c(=N\NC(=O)c3ccccc3)oc2c1	TROY NFkB inh 58.2, TWEAK Fn14 block 89.2
O=C1C(CCc2ccccc2)ON=C(c2cnccn2)N1Cc1ccc(F)cc1 (stereo not given)	none
COC(=O)[C@]12CCCCC=C1N(Cc1ccc(Cl)cc1Cl)C(=O)[C@H](CC(=O)N1CCSCC1)C2	none (no result: Peg3 promoter, CF NFkB block, KKLEB tox)
CCOC(=O)c1c(C)[nH]c(C2=NNC(=NC3CC3)SC2)c1C	TROY NFkB inh 83.6, TWEAK Fn14 block 85.2
COc1ccc(C(O)c2nc(-c3cccc(O)c3)cs2)cc1 (stereo not given)	none
Cc1ccc(C(NC(=O)NC(C)c2ccccc2)C(Cl)(Cl)Cl)cc1F (stereo not given)	TROY NFkB inh 58.4, TWEAK Fn14 block 55.3
O=C(/C=C/c1cnc2ccccc2n1)NC12CC3CC(CC(C3)C1)C2	TROY NFkB inh 70.5, TWEAK Fn14 block 72.7
c1ccc(CNc2nc(NCCc3ccncc3)c3sccc3n2)cc1	Peg3 promoter 53.8
Cc1nc2c(C#N)c(C)[nH]n2c(=O)c1Cc1ccccc1	TWEAK Fn14 block 64.2
